# Tb PYK inh: blocks Trypanosoma brucei pyruvate kinase. Q57TT1. TbPYK enzyme, Kinase-Glo Plus ATP luminescence, 45 min. Potency, µM (highest dose often 76.8 µM), hits mostly inhibitors. 410,000 tested, 0.12% active. AID 624173; further: nearly all actives have a fitted effect of over 50% in size
#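 ADP (130 uM final) triggers the TbPYK reaction after compound addition; incubation is 45 min at room temperature. Kinase-Glo Plus is then added and luminescence imaged. Normalized data are fitted to concentration-effect curves.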
# AMA1 RON2 block: inhibitors of Plasmodium falciparum AMA1-RON2 interaction; AlphaScreen AMA1-biotinylated RON2 peptide binding; Potency, µM (titrated, usually from 58.2 µM), hits mostly inhibitors; 360,000 tested, 0.2% active; AID 720542; further: nearly all actives have a fitted effect of over 45% in size
#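 AMA1 (3D7) with his tag at 25 nM final met compounds first, then biotinylated RON2 peptide at 25 nM; detection used donor plus acceptor beads, 10 µg/mL apiece, read by AlphaScreen after 30 min at room temperature.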
# LmPK inh: blocks Leishmania mexicana pyruvate kinase activity | Potency, µM (top dose mostly 57.5 µM), most hits filed as inhibitors | 290,000 tested, 0.37% active | purified LmPK, Kinase-Glo ATP luminescence, 1 h | Q27686
# Target sequence (Q27686 whole entry, looked up): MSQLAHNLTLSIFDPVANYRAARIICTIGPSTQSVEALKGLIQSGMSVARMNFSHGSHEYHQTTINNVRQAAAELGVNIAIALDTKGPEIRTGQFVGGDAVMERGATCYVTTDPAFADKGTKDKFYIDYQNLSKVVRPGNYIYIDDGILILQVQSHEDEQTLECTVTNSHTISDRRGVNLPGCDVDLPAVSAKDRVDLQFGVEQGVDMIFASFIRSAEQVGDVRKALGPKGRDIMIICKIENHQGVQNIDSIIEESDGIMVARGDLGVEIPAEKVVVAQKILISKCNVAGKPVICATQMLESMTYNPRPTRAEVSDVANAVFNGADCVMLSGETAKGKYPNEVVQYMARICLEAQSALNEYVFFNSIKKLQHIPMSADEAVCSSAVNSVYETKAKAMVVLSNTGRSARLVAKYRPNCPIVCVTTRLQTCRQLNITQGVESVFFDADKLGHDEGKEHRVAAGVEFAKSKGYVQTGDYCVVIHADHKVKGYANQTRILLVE
#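 In 50 mM imidazole pH 7.2 with 7 mM MgCl2, LmPK (0.1 nM) turned over PEP (0.5 mM) and ADP (0.1 mM) for 1 h at room temperature. Luciferase read-out of ATP.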
# Sm TGR block: blocks Schistosoma mansoni thioredoxin glutathione reductase | Q962Y6 | purified TGR, DTNB reduction, TNB absorbance 405 nm | Potency, µM (highest dose often 114 µM), hits mostly inhibitors | 360,000 tested, 3% active | AID 485364; further: nearly all actives have a fitted effect of over 60% in size
#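 TGR 20 nM + NADPH 100 uM (dispensed conc.), cpd preinc 15 min RT; start with NADPH (500 uM addition) then DTNB (15 mM addition). Kinetic TNB absorbance, 405 nm filter. Four-parameter Hill fit across titration.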
# RE007 growth inh: less growth of the S. pombe RE007 Vpr strain; S. pombe RE007 Vpr strain, BacTiter-Glo ATP luminescence, 24 h; Potency, µM (series often up to 92.2 µM), actives largely listed as inhibitors; 360,000 tested, 0.21% active; AID 651644; active means well fitted falling curve with a large enough effect; inconclusive means small, poorly fitted or top-dose-only effect; inactive means no such curve, though single readings can be large or run the other way; further: nearly all actives have a fitted effect of over 50% in size
#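 Fission yeast RE007 carrying one integrated HIV-1 vpr copy, seeded at OD 0.01 in PMG+AL medium with 23 nL pinned compound. Grown 24 h at 30 degrees; viability read by BacTiter-Glo luminescence after 5 min.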
# A number is an active result; 0 = inactive; ? = inconclusive; - = no result given; [ ] = remark or other dose. Compounds with a hit are over-represented: about 3.2% of the library has one in this group of screens. Unless noted, the call rests on the fitted dose curve; in most records, active means well fitted curve in the direction sought with a large enough effect; inconclusive means small, poorly fitted or top-dose-only effect, or another doubt; inactive means no such curve, though single readings can be large; an effect the other way counts as inactive or inconclusive.
SMILES,Tb PYK inh,AMA1 RON2 block,LmPK inh,Sm TGR block,RE007 growth inh
CCN(CC)CCNC(=O)c1cc2c(=O)n(C)c3cc(Cl)ccc3c2s1,0,-,-,0,-
COc1ccc(-n2c(Cc3cccn3C)nnc2SCC(=O)Nc2ccc(Cl)cc2)cc1,0,0,0,50.1µM,0
CC1CC(C)CN(C(=O)COC(=O)c2cc3ccccc3oc2=O)C1 (stereo not drawn),0,0,-,-,0
S=C(NCCc1ccccc1)Nc1nccs1,0,0,-,2.2µM,0
Cc1ccc(-c2noc(CN(C(=O)c3ccc(C(C)(C)C)cc3)C(C)C)n2)cc1,0,-,-,0,-
ClCc1cc2ccccc2nc1Cl,0,0,0,32µM,0
CCc1cccc(NC(=O)Cn2c(=O)n(Cc3ccccc3)c(=O)c3c2c2cc(OC)ccc2n3C)c1,0,-,-,0,-
COCCCN1C(=O)c2ccc(C(=O)NCc3ccco3)cc2C1=O,0,0,0,28.2µM,0
O=C(CCNS(=O)(=O)c1cccs1)NCc1ccco1,0,0,0,79µM,0
Cc1cccc(N2C(=O)NC(=O)/C(=C\c3ccc(N4CCOCC4)cc3)C2=O)c1,?,0,0,?,0
CCc1cc2ccccc2nc1Cl,0,0,0,-,0
COc1ccc(-c2c3c([nH]c(=S)c2C#N)CCC3)cc1,13µM,0,0,45µM,0
N#Cc1ccc(N2CCCNCC2)nc1,0,0,0,28µM,0
O=C(COc1cc(F)ccc1[N+](=O)[O-])Nc1ccc(N2CCOCC2)cc1,0,0,0,45µM,0
CN(Cc1ccccn1)C(=O)CC1C(=O)NCCN1Cc1cccc(Oc2ccccc2)c1 (stereo not drawn),0,0,0,50µM,0
C[C@H]1Cc2c(COc3ccccc3)nc3c(c2CO1)CN(S(=O)(=O)c1ccc2c(c1)OCCN2C)CC3,-,-,0[11.5 µM],-,-
COc1ccc(N(C)C(=O)c2cn(C3CCCCC3)c(=O)c3c2c2ccccc2n3C)cc1,0,-,-,0,-
CCOc1ccc(NC(=O)C2CCN(S(=O)(=O)c3c(C)noc3/C=C/c3ccco3)CC2)cc1,0,-,-,0,-
COc1ccccc1NC(=O)C(Cc1ccccc1)NS(=O)(=O)c1cccc2nsnc12 (stereo not drawn),0,-,-,0,-
COc1ccc(NC(=O)CSc2ncc3c(n2)-c2cc(Cl)ccc2N(Cc2ccccc2F)S3(=O)=O)cc1,0,-,-,0,-
COC(=O)c1cccc(Nc2c(-c3ccc(O)c(OC)c3)nc3nc[nH]n23)c1,0,-,-,40µM,-
COC(=O)c1ccccc1NC(=S)NC(=O)c1ccc(C)cc1,0,0,0,11µM,0
Oc1ccccc1,0,-,-,-,-
Cc1ccccc1N1C(=O)NC(=O)/C(=C\c2ccc3c(c2)CCCN3Cc2ccccc2)C1=O,0,0,0,?,0
CCCC(=O)Nc1nc2c(s1)CC(C(C)(C)C)CC2 (stereo not drawn),0,-,-,0,-
SMILES,Tb PYK inh,AMA1 RON2 block,LmPK inh,Sm TGR block,RE007 growth inh
COC(=O)CCS(=O)(=O)c1nc(-c2ccccc2)cc(C(F)(F)F)n1,0,0,0,8.9µM,0
CC1=CC(=O)C(C(C)C)=C/C1=N/OC(=O)c1cccc([N+](=O)[O-])c1,0,0,0,45µM,0
CCC(=O)NCC(c1cccs1)S(=O)(=O)c1ccc(C)cc1 (stereo not drawn),0,0,0,89µM,0
Cc1ccc(NC(=O)C(=O)NCC(c2cccnc2)N2CCc3ccccc3C2)cc1 (stereo not drawn),0,-,-,0,-
N#Cc1c(-c2ccco2)c2c([nH]c1=S)CCCC2,18µM,0,0,2.8µM,0
COC(=O)c1ccccc1NC(=O)Cn1c(CCC(=O)O)ccc1-c1ccc(C)cc1,0,-,-,0,-
CCN1C(=O)[C@H]2[C@@H](c3ccc(-c4ccc(C(C)=O)cc4)c(OC)c3)N3CCCC[C@@]3(C(=O)OC)[C@H]2C1=O,0,0,-,-,0
CCc1ccc(OCC(=O)N(Cc2ccco2)Cc2ccccc2Cl)cc1,0,-,-,0,-
CSc1ccccc1NC(=O)Nc1ccc(Cl)cc1,0,0,?,0,0
COc1cc(CN2CCN(c3cccc(C)c3C)CC2)cc(OC)c1O,0,0,0,32µM,0
CCN(CC)C(=O)c1c(C)[nH]c(=S)c(C#N)c1-c1ccco1,5.6µM,0,0,14µM,0
CC#CCN1c2ccccc2[C@]23C[C@@H](C(=O)OC)N(S(=O)(=O)c4ccc5c(c4)OCCN5C)C2=NC(C(=O)OC)=C(C(=O)OC)[C@H]13,-,-,0[11.5 µM],-,-
O=S(=O)(O)c1cc(O)ccc1O,0,0,-,0,0[18.4 µM]
CCOC(=O)C1CCN(C(=O)CCS(=O)(=O)Cc2ccccc2)CC1,0,0,0,45µM,0
O=C(CN(c1cccc(Br)c1)S(=O)(=O)c1ccccc1)N1CCc2ccccc2C1,0,-,-,0,-
O=C(/C=C/c1ccco1)N1CCN(c2ccccc2)CC1,0,0,0,11µM,0
COc1ccc(C(=O)Nc2nc(C)cc(C)n2)cc1,0,0,0,22µM,0
O=C(Nc1ccccn1)c1cc2ccccc2o1,?,0,10µM,0,?
Cc1ccc(C(=O)n2ncn(C)c2=S)cc1,?,0,0,18µM,0
C=CCN1c2ccccc2[C@]23C[C@@H](C(=O)OC)N(S(=O)(=O)c4ccc(Br)cc4)C2=NC(C(=O)OC)=C(C(=O)OC)[C@H]13,-,-,0[11.5 µM],-,-
Cc1ccc(N2C(=O)NC(=O)/C(=C/c3cnc(-c4ccccc4)nc3)C2=O)cc1C,0,0,0,1.8µM,0
Cc1oc(-c2ccccc2F)nc1CS(=O)(=O)CC(=O)NCc1ccco1,0,0,0,22µM,0
COC(=O)c1ccc2nc(-c3ccc4c(c3)OCO4)cn2c1,0,0,?,0,0
O=C(NC1CCCCC1)c1ccc(S(=O)(=O)NCc2ccco2)cc1,0,0,0,45µM,0
OCC1OC([S-])[C@H](O)C(O)C1O.[Au+] (stereo partly drawn),0,-,-,-,-
COc1cc(Cl)c(NC(=O)CN(C)S(=O)(=O)c2ccc3c(c2)CCCC(=O)N3)c(OC)c1,0,-,-,0,-
CCOP(=O)(OCC)/C(C#N)=C/c1ccoc1,0,0,0,45µM,0
Cc1ccc(C)c(N2CCN(C(=O)c3cc(C)nc4c3c(C)nn4-c3cccc(F)c3)CC2)c1,0,-,-,0,-
O=C(O)/C=C/C(=O)Nc1ccc2c(c1)C(=O)c1ccccc1C2=O,?,0,?,50µM,0
S=c1[nH]nc(-c2ccc3ccccc3n2)n1-c1ccccc1,?,0,28µM,0,-

# Screening data (PubChem)
